Data reported in PubChem BioAssay (Tox21).
Values joined by “and” are separate entries in the source; they are usually repeats but may differ in a detail not shown here. Identical values can stand only once. Records with an inconclusive call do not appear. Where a structure was tested more than once in an assay, its records may differ in their call. Active and inactive are the calls of the source. Unless noted, the call rests on the fitted dose curve.

Legend:
[1] = qHTS assay to identify small molecule agonists of the constitutive androstane receptor (CAR) signaling pathway - cell viability counter screen (AID 1224836; active means well fitted curve in the direction sought with a large enough effect in the repeat runs; an effect the other way counts as inactive or inconclusive; further: nearly all actives have a fitted effect of over 45% in size; further: potency means the concentration at half of the fitted maximal effect)
Outline: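 Counter screen multiplexed with the CAR reporter readout: HepG2 cells co-transfected with hCAR and the CYP2B6-2.2kb construct receive a 15-concentration compound series and 0.75 uM PK11195 (final), then CellTiter-Fluor fluorescence is read after 23 h.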

[2] = qHTS assay to identify small molecule antagonists of the constitutive androstane receptor (CAR) signaling pathway - cell viability counter screen (AID 1224837; active means well fitted curve in the direction sought with a large enough effect in the repeat runs; an effect the other way counts as inactive or inconclusive; further: nearly all actives have a fitted effect of over 45% in size; further: potency means the concentration at half of the fitted maximal effect)
Outline: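 Using CellTiter-Fluor, viability is scored in HepG2 cells stably carrying hCAR and a 2.2kb CYP2B6 reporter after 23 hr compound exposure across 15 concentrations, with CITCO present at 50 nM.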

[3] = target: Nuclear receptor subfamily 1 group I member 3 (Homo sapiens) (UniProt Q14994); test: qHTS assay to identify small molecule agonists of the constitutive androstane receptor (CAR) signaling pathway (AID 1224839; active means well fitted curve in the direction sought with a large enough effect in the repeat runs; an effect the other way counts as inactive or inconclusive; further: nearly all actives have a fitted effect of over 15% in size; further: potency means the concentration at half of the fitted maximal effect; on activation: series mostly up to about 92 µM)
Sequence of Nuclear receptor subfamily 1 group I member 3 (Homo sapiens) (Q14994 whole entry, looked up): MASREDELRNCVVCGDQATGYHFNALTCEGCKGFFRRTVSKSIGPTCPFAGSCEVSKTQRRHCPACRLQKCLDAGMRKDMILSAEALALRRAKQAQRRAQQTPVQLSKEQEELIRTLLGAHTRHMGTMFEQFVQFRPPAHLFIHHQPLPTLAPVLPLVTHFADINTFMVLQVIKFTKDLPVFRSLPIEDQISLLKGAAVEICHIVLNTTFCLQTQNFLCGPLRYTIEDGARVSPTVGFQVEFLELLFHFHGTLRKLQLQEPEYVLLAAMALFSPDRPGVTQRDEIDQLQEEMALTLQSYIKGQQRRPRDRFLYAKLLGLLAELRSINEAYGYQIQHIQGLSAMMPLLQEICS
Outline: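 A 15-concentration quantitative screen uses HepG2 cells co-transfected stably with human CAR and CYP2B6-2.2kb reporter. Treatment lasts 24 h with 0.75 uM PK11195 final present; ONE-Glo luminescence is the signal.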

[4] = qHTS assay to identify small molecule antagonists of the estrogen related receptor signaling pathway with the pleiotropic PPARgamma coactivator (PGC) from Tox21 10K library - cell viability counter screen (AID 1224840; active means well fitted cell-killing curve with a large enough effect in the repeat runs, not every such curve was filed as active; further: nearly all actives have a fitted effect of over 40% in size; further: potency means the concentration at half of the fitted maximal effect)
Outline: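 Here the PGC/ERR cells serve as a cytotoxicity control: they are exposed to compounds for 17.5 hours at 37 C, and live-cell signal is quantified using CellTiter-Fluor fluorescence.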

[5] = qHTS assay to identify small molecule antagonists of the estrogen related receptor signaling pathway with the pleiotropic PPARgamma coactivator (PGC) from Tox21 10K library (AID 1224841; call rule not given here; further: actives are mostly falling curves and most rising ones were filed inactive; nearly all actives have a fitted effect of over 50% in size; further: potency means the concentration at half of the fitted maximal effect)
Outline: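 Each well held 2,000 PGC/ERR cells, pre-incubated six hours (37 C, 5% CO2). Test substances in DMSO were added by pin tool and left for 18 h at 37 C before luciferase detection by One-Glo.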

[6] = target: Thyrotropin receptor (Homo sapiens) (UniProt P16473); test: qHTS assay to identify small molecule agonists of the thyroid stimulating hormone receptor (TSHR) signaling pathway (AID 1224843); further: nearly all actives have a fitted effect of over 45% in size; further: potency means the concentration at half of the fitted maximal effect
Sequence of Thyrotropin receptor (Homo sapiens) (P16473 whole entry, looked up): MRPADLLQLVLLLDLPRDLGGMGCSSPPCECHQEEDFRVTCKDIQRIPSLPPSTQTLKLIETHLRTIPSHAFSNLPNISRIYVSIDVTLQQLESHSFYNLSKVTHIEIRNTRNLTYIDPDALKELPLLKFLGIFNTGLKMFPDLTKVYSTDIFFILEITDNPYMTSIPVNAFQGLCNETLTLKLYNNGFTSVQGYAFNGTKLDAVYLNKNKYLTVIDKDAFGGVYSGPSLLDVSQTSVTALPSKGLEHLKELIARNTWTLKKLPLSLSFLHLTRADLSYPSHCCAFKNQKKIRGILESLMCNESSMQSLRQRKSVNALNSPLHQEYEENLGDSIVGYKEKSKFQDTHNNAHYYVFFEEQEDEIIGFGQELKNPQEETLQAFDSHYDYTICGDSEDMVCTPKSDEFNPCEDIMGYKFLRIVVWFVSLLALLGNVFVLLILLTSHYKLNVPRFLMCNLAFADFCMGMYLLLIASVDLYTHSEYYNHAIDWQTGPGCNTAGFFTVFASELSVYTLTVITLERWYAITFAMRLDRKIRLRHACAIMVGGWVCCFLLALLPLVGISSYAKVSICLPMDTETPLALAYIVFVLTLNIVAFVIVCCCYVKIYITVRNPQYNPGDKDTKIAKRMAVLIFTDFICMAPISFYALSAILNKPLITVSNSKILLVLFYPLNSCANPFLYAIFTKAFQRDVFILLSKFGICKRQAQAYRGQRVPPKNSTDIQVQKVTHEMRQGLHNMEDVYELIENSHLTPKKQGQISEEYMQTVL
Outline: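 Steps: seed 800 TSHR-HEK293 cells per well; add test compound and hold 30 min at ambient temperature; dispense cAMP-d2 then anti-cAMP cryptate; incubate 1 h at ambient; measure fluorescence intensity.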

[7] = qHTS assay to identify small molecule agonists of the hypoxia (HIF-1) signaling pathway - cell viability counter screen (AID 1224844); further: nearly all actives have a fitted effect of over 50% in size; further: potency means the concentration at half of the fitted maximal effect
Outline: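 Multiplexed with the HRE beta-lactamase assay, this viability read used CellTiter-Glo luminescence (30 min, RT) on HRE-bla ME-180 cells treated 17 hrs with compounds in 0.5% dialyzed FBS medium.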

[8] = qHTS assay to identify small molecule agonists of H2AX (AID 1224845; active means well fitted activation curve with a large enough effect in the signal ratio in the repeat runs, not every such curve was filed as active; the % refers to the signal ratio; further: potency means the concentration at half of the fitted maximal effect)
Outline: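 Wild-type CHO-K1 cells, plated overnight, exposed 3hr at 37C to 15 concentrations (0.76% DMSO final). Lysed, then HTRF anti-pH2AX (S139) cryptate and anti-H2AX-d2 antibodies, 24 hr room temperature; 665/620 nm emission read.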

[9] = qHTS assay to identify small molecule agonists of the hypoxia (HIF-1) signaling pathway (AID 1224846; active means well fitted activation curve with a large enough effect in the signal ratio in the repeat runs, not every such curve was filed as active; the % refers to the signal ratio)
Outline: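 Hypoxia-pathway activation was scored as increased beta-lactamase from an HRE-controlled reporter in ME-180 cells; plated at 2,000 cells per well with 0.5% dialyzed FBS, they were exposed 17 hrs to compounds and then given CCF4-AM.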

[10] = qHTS assay to identify small molecule agonists of H2AX - cell viability counter screen (AID 1224847); further: nearly all actives have a fitted effect of over 30% in size; further: potency means the concentration at half of the fitted maximal effect
Outline: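 We seed wild-type CHO-K1 cells overnight, treat them for 3 hr at 37C with compounds in 15-concentration series, and quantify remaining viability by CellTiter-Glo luminescence.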

Measured: Potency

COCC(=O)N(c1c(C)cccc1C)C(C)C(=O)OC (stereo not drawn)
inactive: all assays above

CCCCCCCCCCCC(=O)O
not listed: [3] | [5]
inactive: all other assays above

O=C(O)CCl
not listed: [3]
inactive: all other assays above

O=P1(N(CCCl)CCCl)NCCCO1 (stereo not drawn)
not listed: [9]
inactive: all other assays above

O=C(O)c1ccccc1O
not listed: [5] | [6]
inactive: all other assays above

O=C(O)C(Cl)Cl
not listed: [3] | [5]
inactive: all other assays above

CC(=O)[O][Hg][c]1ccccc1
active: [1] 2.41 µM and 4.33 µM and 5.96 µM | [2] 2.71 µM and 4.33 µM and 5.31 µM | [4] 1.92 µM and 2.43 µM and 6.68 µM | [5] 2.71 µM and 4.86 µM and 9.44 µM | [6] 2.71 µM and 770 nM and 9.44 µM | [7] 154 nM and 1.74 µM and 2.68 µM | [10] 3.16 µM and 5.66 µM and 24.7 µM
inactive: [3]

COc1ccc(N)cc1
active: [8] 99.1 µM and 89.8 µM
not listed: [3] | [5]
inactive: all other assays above

CC[N+](CC)(CC)CC
not listed: [5]
inactive: all other assays above

Nc1ccccc1
not listed: [3] | [5]
inactive: all other assays above

COc1ccccc1N
not listed: [3] | [6]
inactive: all other assays above

O=c1[nH]c(=O)n(Cl)c(=O)n1Cl
not listed: [3] | [6]
inactive: all other assays above

CCC(=O)C(CC(C)N(C)C)(c1ccccc1)c1ccccc1 (stereo not drawn)
not listed: [5]
inactive: all other assays above

CCOP(=S)(OCC)Oc1ccc2c(C)c(Cl)c(=O)oc2c1
active: [3] 31 µM and 27.3 µM and 29.8 µM
inactive: all other assays above

Nc1ccc(Cl)cc1
not listed: [5]
inactive: all other assays above

OCCOc1ccccc1
inactive: all assays above

O=C(O)C(Cl)(Cl)Cl
not listed: [5]
inactive: all other assays above

Cc1cc(Cl)ccc1N
not listed: [5]
inactive: all other assays above

Cc1cc(-c2ccc(N)c(C)c2)ccc1N
active: [3] 12.2 µM | [6] 1.35 µM
not listed: [5] | [8]
inactive: all other assays above

C[C@]12CCC(=O)C=C1CC[C@@H]1[C@@H]2CC[C@]2(C)C(=O)CC[C@@H]12
active: [8] 88.3 µM
67.4 µM (active) and inactive: [5]
not listed: [9]
inactive: all other assays above

O=c1nc(O)n(Cl)c(=O)n1Cl
not listed: [3] | [6]
inactive: all other assays above

COP(=O)(OC)C(O)C(Cl)(Cl)Cl (stereo not drawn)
24.6 µM (active) and inactive: [5]
not listed: [3] | [9]
inactive: all other assays above

O=[N+]([O-])O
not listed: [3] | [5]
inactive: all other assays above

O=[N+]([O-])c1ccccc1O
not listed: [6]
inactive: all other assays above

CCCC[n+]1ccccc1
not listed: [3] | [5]
inactive: all other assays above

CCCC[N+]1(C)CCCCC1
not listed: [3] | [5]
inactive: all other assays above

CC[n+]1ccccc1
inactive and 1.26 µM (active): [10]
not listed: [3] | [5]
inactive: all other assays above

C1CCC(NC2CCCCC2)CC1
not listed: [5]
inactive: all other assays above

Oc1ccccc1-c1ccccc1
inactive and 35.2 µM (active): [3]
not listed: [5] | [6]
inactive: all other assays above
